Experimental data taken from PubChem BioAssay (Tox21).
Inconclusive results are not listed. Active and inactive are the calls of the source. Unless noted, the call rests on the fitted dose curve; in most records, active means well fitted curve in the direction sought with a large enough effect in the repeat runs; inconclusive means weak or mixed curves; inactive means no such curve, though single readings can be large; an effect the other way counts as inactive or inconclusive.

Tests used:
[1] = qHTS assay to identify small molecule antagonists of the estrogen related receptor (ERR) signaling pathway from Tox21 library - cell viability counter screen (AID 1224834); further: nearly all actives have a fitted effect of over 30% in size
Outline: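 In this quantitative HTS format, ERR cells receive compounds in DMSO and are incubated for 17.5 h at 37 C. Live-cell protease activity is then detected with CellTiter-Fluor.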

[2] = qHTS assay to identify small molecule agonists of the constitutive androstane receptor (CAR) signaling pathway - cell viability counter screen (AID 1224836); further: nearly all actives have a fitted effect of over 45% in size
Outline: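 HepG2 cells stably carrying hCAR and a CYP2B6-2.2kb reporter were plated 4 h, then given compounds at 15 concentrations plus PK11195 (final 0.75 uM). After 23 h at 37 C, viability was read by CellTiter-Fluor fluorescence.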

[3] = biological target: Nuclear receptor subfamily 1 group I member 3 (Homo sapiens) (UniProt Q14994); experiment: qHTS assay to identify small molecule antagonists of the constitutive androstane receptor (CAR) signaling pathway (AID 1224838); further: nearly all actives have a fitted effect of over 40% in size
Outline: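 CITCO-stimulated (50 nM final) HepG2 cells stably transfected with hCAR and CYP2B6-2.2kb luciferase were exposed to compounds at 15 concentrations for 24 h at 37 C/5% CO2. A luciferase reagent was added and luminescence recorded after 30 min.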

[4] = biological target: Thyrotropin receptor (Homo sapiens) (UniProt P16473); experiment: qHTS assay to identify small molecule agonists of the thyroid stimulating hormone receptor (TSHR) signaling pathway (AID 1224843; calls by dose curve; further: nearly all actives have a fitted effect of over 45% in size)
Outline: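 Agonist activity read as cAMP rise via d2/cryptate HTRF competition, 1 h room-temperature detection, in HEK293 cells expressing TSHR. Fifteen-point titrations, each run in triplicate, with a 30 min room-temperature incubation beforehand.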

[5] = qHTS assay to identify small molecule agonists of the hypoxia (HIF-1) signaling pathway - cell viability counter screen (AID 1224844; calls by dose curve; further: nearly all actives have a fitted effect of over 50% in size)
Outline: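 Same wells as the HIF-1 reporter screen; ME-180 cells carrying HRE-bla, 17 hr treatment at 37C; CellTiter-Glo luminescence read after 30 min at room temperature.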

[6] = qHTS assay to identify small molecule agonists of H2AX (AID 1224845; active means well fitted activation curve with a large enough effect in the signal ratio in the repeat runs, not every such curve was filed as active; the % refers to the signal ratio)
Outline: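 Phospho-H2AX Ser139 measured by HTRF (ex 320 nm; em 665 and 620 nm) after 24 hr antibody incubation. Compounds, 15 concentrations, 0.76% DMSO, were applied to CHO-K1 cells for 3hr at 37C before lysis.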

[7] = qHTS assay to identify small molecule agonists of H2AX - cell viability counter screen (AID 1224847; calls by dose curve; further: top concentration of the series differs between compounds; nearly all actives have a fitted effect of over 30% in size)
Outline: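 Wild-type CHO-K1 cells (10% FBS medium) were plated overnight at 37C, exposed to compounds at 15 concentrations for 3 hr at 37C (0.76% DMSO final), and viability was read as CellTiter-Glo luminescence after 30 min at room temperature.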

[8] = qHTS RealTime-Glo MT Cell Viability Assay in HepG2 cells - 24 hour (AID 1224867); further: nearly all actives have a fitted effect of over 50% in size
Outline: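 HepG2 cells were seeded at 600 cells/well together with NanoLuc luciferase and a cell-permeant prosubstrate, preincubated 5 h at 37 C/5% CO2, then pin-dosed with compounds in DMSO. Nonlytic luminescence from viable cells was read at each time point.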

[9] = qHTS RealTime-Glo MT Cell Viability Assay in HEK293 cells - 32 hour (AID 1224868); further: nearly all actives have a fitted effect of over 50% in size; further: potency means the concentration at half of the fitted maximal effect; on activity change, negative = cytotoxic: top concentration of the series differs between compounds
Outline: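 HEK293 cells were seeded at 600 cells/well together with NanoLuc luciferase and cell-permeant prosubstrate, preincubated 5 h at 37 C/5% CO2, then given compound in DMSO by pintool. Luminescence from viable-cell prosubstrate reduction was read repeatedly over 40 h.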

[10] = A CellTox Green Cytotoxicity Assay to monitor cytotoxicity in HEK293 cells - 0 hour (AID 1224869); further: nearly all actives have a fitted effect of over 50% in size
Outline: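 Homogeneous no-lysis format: HEK293 cell suspension mixed with CellTox Green reagent, seeded, incubated 5 h at 37 C/5% CO2, then dosed by pintool with compound in DMSO.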

[11] = biological target: Luciferin 4-monooxygenase (Photinus pyralis) (UniProt P08659); experiment: qHTS assay to identify small molecule inhibitors of firefly luciferase (AID 1224835); further: nearly all actives have a fitted effect of over 25% in size
Outline: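 Inhibition of purified Photinus luciferase is measured by luminescence. Substrate levels (D-luciferin, ATP) sit at their KM values. Each compound is tested in a concentration series.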

[12] = qHTS assay to identify small molecule antagonists of the constitutive androstane receptor (CAR) signaling pathway - cell viability counter screen (AID 1224837); further: nearly all actives have a fitted effect of over 45% in size
Outline: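 In quantitative HTS format, compounds at 15 concentrations were applied to HepG2 cells double-transfected with hCAR and CYP2B6-2.2kb under 50 nM CITCO stimulation; live-cell protease activity was read after 23 hr via CellTiter-Fluor.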

[13] = biological target: Nuclear receptor subfamily 1 group I member 3 (Homo sapiens) (UniProt Q14994); experiment: qHTS assay to identify small molecule agonists of the constitutive androstane receptor (CAR) signaling pathway (AID 1224839);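 further: HepG2 cells stably carrying human CAR and a CYP2B6 luciferase reporter; nearly all actives have a fitted effect of over 15% in size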
Outline: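 HepG2 cells stably expressing hCAR and a CYP2B6-2.2kb luciferase reporter were treated with compounds at 15 concentrations plus 0.75 uM PK11195 (final) for 24 h at 37 C; luminescence was read after ONE-Glo addition.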

[14] = qHTS assay to identify small molecule antagonists of the estrogen related receptor signaling pathway with the pleiotropic PPARgamma coactivator (PGC) from Tox21 10K library - cell viability counter screen (AID 1224840; active means well fitted cell-killing curve with a large enough effect in the repeat runs, not every such curve was filed as active; further: nearly all actives have a fitted effect of over 40% in size)
Outline: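 Viability counter screen, PGC/ERR cells: 17.5 h compound exposure at 37 C, CellTiter-Fluor fluorescence endpoint.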

[15] = qHTS assay to identify small molecule antagonists of the estrogen related receptor signaling pathway with the pleiotropic PPARgamma coactivator (PGC) from Tox21 10K library (AID 1224841; call rule not given here)
Outline: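 In the PGC/ERR line, DMSO solutions of test chemicals are pin-delivered to 2,000 cells/well six hours after dispensing. Following eighteen hours' incubation, One-Glo reagent is added and luminescence recorded.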

[16] = qHTS assay to identify small molecule agonists of the estrogen related receptor signaling pathway with the pleiotropic PPARgamma coactivator (PGC) from Tox21 10K library (AID 1224842); further: nearly all actives have a fitted effect of over 15% in size
Outline: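 Luminescence from One-Glo (30 min, room temperature) measured after PGC/ERR cells had 18 h at 37 C with pinned compound (23 nL in DMSO). Cells had been seeded at 2,000 per well and pre-incubated 6 h.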

[17] = qHTS assay to identify small molecule antagonists of the estrogen related receptor (ERR) signaling pathway from Tox21 library (AID 1224848); further: nearly all actives have a fitted effect of over 50% in size
Outline: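 Luciferase luminescence (ONE-Glo, 30 min room temperature) was the read-out. Cells of the NTP-supplied ERR line, 2,000 per well, were given 6 h at 37 C before compound addition in DMSO and 18 h exposure at 37 C.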

[18] = qHTS assay to identify small molecule agonists of the estrogen related receptor (ERR) signaling pathway from Tox21 library (AID 1224849; calls by dose curve; further: nearly all actives have a fitted effect of over 15% in size); conditions: ERR reporter cell line, ONE-Glo luciferase, 18 h; at 92.4 µM (top of the series) unless noted
Outline: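 Reporter cells (ERR, NTP source) treated with Tox21 10K compounds 18 h, 37 C. Readout: ONE-Glo luminescence, 30 min RT.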

[19] = qHTS assay to identify small molecule agonists of the hypoxia (HIF-1) signaling pathway (AID 1224846; active means well fitted activation curve with a large enough effect in the signal ratio in the repeat runs, not every such curve was filed as active; the % refers to the signal ratio)
Outline: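 In ME-180 cells bearing an HRE-bla construct, 17 h treatment with DMSO-dissolved compounds at 37C was followed by CCF4-AM loading to quantify reporter induction.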
On the % scale 0 is the no-effect control and ±100 the full control effect.

Sequence of Nuclear receptor subfamily 1 group I member 3 (Homo sapiens) (Q14994 whole entry, looked up): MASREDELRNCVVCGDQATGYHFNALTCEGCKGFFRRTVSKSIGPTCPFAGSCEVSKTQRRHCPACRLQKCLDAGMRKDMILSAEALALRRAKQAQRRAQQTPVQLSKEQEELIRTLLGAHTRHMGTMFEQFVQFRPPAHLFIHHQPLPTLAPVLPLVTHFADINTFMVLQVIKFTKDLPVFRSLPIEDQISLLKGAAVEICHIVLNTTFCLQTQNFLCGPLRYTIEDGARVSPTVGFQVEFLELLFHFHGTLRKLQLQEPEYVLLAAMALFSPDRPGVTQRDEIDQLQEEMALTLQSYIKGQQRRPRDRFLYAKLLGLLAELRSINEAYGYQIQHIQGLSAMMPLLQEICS
Sequence of Thyrotropin receptor (Homo sapiens) (P16473 whole entry, looked up): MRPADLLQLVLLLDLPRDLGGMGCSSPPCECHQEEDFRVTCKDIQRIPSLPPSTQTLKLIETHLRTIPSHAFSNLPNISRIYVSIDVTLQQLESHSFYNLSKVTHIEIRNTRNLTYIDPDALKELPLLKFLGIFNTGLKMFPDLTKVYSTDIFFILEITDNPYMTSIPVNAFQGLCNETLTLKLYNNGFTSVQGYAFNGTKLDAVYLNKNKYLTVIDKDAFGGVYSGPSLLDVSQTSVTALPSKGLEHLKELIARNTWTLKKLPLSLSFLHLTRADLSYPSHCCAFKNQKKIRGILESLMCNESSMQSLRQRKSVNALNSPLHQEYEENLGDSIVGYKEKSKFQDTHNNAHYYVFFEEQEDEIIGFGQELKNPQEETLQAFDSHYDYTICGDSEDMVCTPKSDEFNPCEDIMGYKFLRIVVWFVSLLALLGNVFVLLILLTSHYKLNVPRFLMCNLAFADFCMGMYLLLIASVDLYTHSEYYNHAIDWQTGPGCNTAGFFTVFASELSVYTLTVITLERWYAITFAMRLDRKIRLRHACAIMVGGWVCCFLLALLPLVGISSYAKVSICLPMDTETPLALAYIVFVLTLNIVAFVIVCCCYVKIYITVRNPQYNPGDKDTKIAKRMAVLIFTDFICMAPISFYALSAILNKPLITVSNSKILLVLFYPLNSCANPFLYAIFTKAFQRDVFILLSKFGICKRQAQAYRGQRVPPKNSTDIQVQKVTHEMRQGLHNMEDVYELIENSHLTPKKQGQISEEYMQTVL
Sequence of Luciferin 4-monooxygenase (Photinus pyralis) (P08659 whole entry, looked up): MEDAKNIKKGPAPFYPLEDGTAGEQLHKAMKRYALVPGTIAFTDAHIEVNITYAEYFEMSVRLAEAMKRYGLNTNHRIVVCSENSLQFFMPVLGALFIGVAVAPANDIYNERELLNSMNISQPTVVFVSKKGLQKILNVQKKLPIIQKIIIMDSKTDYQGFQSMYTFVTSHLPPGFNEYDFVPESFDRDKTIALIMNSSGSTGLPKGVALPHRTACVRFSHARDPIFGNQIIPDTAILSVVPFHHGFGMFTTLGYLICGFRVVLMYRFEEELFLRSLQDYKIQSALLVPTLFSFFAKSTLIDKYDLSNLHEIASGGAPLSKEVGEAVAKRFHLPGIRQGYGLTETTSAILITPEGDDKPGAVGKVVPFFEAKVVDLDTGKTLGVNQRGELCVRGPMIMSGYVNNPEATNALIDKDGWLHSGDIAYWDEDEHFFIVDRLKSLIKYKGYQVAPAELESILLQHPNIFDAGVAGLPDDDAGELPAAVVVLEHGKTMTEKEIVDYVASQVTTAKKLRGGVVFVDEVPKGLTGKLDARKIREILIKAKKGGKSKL

CCOC(=O)c1ccc(OC(=O)CCCCCN=C(N)N)cc1
inactive: Potency [1] | Potency [2] | outcome [3] | Potency [4] | outcome [5] | outcome [6] | Potency [7] | outcome [8] | Potency [9] | outcome [10]

O=C(O)c1cc(Cl)cc([N+](=O)[O-])c1Cl
inactive: Potency [11] | Potency [2] | Potency [12] | outcome [3] | Potency [13] | outcome [14] | Potency [15] | outcome [16] | Potency [4] | outcome [5] | outcome [6] | Potency [7] | Potency [17] | activity change, positive = activation [18] -9.65% | outcome [8] | Potency [9] | outcome [10]

COCCOCCOCCOCCO
inactive: Potency [11] | Potency [2] | Potency [12] | outcome [3] | Potency [13] | outcome [14] | Potency [4] | outcome [5] | outcome [6] | outcome [19] | Potency [7] | outcome [8] | Potency [9] | outcome [10]

CC(C)CCCCOC(=O)c1ccccc1C(=O)OCCCCC(C)C
inactive: Potency [11] | Potency [2] | Potency [12] | Potency [13] | outcome [14] | Potency [15] | outcome [16] | outcome [5] | outcome [6] | outcome [19] | Potency [7] | Potency [17] | activity change, positive = activation [18] -6.44% | outcome [8] | Potency [9] | outcome [10]

CCOc1cc([N+](=O)[O-])c(OCC)cc1N1CCOCC1
inactive: Potency [11] | Potency [2] | Potency [12] | outcome [14] | Potency [4] | outcome [5] | outcome [6] | outcome [19] | Potency [7] | outcome [8] | outcome [10]
active: Potency [9] 15.5 µM

Cc1[nH]cnc1-c1ccc(Cl)cc1
inactive: Potency [1] | Potency [2] | Potency [12] | outcome [3] | Potency [4] | outcome [5] | outcome [6] | outcome [19] | Potency [7] | outcome [8] | Potency [9] | outcome [10]

OCCN(CCO)c1cccc(Cl)c1
inactive: Potency [11] | Potency [2] | Potency [12] | outcome [3] | Potency [13] | outcome [14] | Potency [4] | outcome [5] | outcome [6] | outcome [19] | Potency [7] | outcome [8] | Potency [9] | outcome [10]

N[C@@H](CCC(=O)N[C@@H](CS)C(=O)NCC(=O)O)C(=O)O
inactive: viability change, negative = cytotoxic [1] 0.69% [at 19 µM] | viability change, negative = cytotoxic [2] 2.39% [at 19 µM] | activity change, negative = cytotoxicity [12] 7.5% [at 19 µM] | viability change, negative = cytotoxic [14] 15.7% [at 19 µM] | activation [4] 2.71% [at 19 µM] | activity change, negative = cytotoxicity [5] 2.76% [at 15.8 µM] | activation (H2AX phosphorylation) [6] -1.53% [at 31.6 µM] | activation [19] -0.104% [at 15.8 µM] | activity change, negative = cytotoxicity [7] 0.69% [at 31.6 µM] | activity change, negative = cytotoxicity [8] 0.707% [at 15.8 µM] | activity change, negative = cytotoxic [9] 7.09% [at 15.8 µM] | cytotoxicity [10] 0.542% [at 15.8 µM]

CC(C)NCC(O)COc1cccc2[nH]ccc12 (centres undefined)
inactive: Potency [1] | Potency [2] | Potency [12] | outcome [3] | outcome [14] | Potency [4] | outcome [5] | outcome [6] | Potency [7] | outcome [8] | Potency [9] | outcome [10]
